# Source: PubChem
# In the library only some 6.1% were active in any assay of this set; here they are far more common.
# D3 ag – qHTS of D3 Dopamine Receptor Agonist: qHTS; D(3) dopamine receptor (Homo sapiens), P35462; D3R DiscoveRx beta-arrestin cells, luminescence, 90 min; max activation, %; 410,000 tested, 0.58% active; in the data active = max activation above about 30%; also: 0% is about no effect
#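 Agonist-mode cell screen: cells plated at 1500/well and incubated overnight at 37 °C, then exposed to library compounds for 90 min at 37 °C. Detection reagent was added for 30–60 min at room temperature, and luminescence was read.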
# D1 antag – Antagonist of Human D 1 Dopamine Receptor: qHTS; D(1A) dopamine receptor (Homo sapiens), P21728; HEK293 TREx D1 cells, calcium flux, dopamine EC80; stronger effect = lower value; activity change, negative = inhibition, % at 10 µM; 360,000 tested, 3.2% active; in the data active = activity change below about -30%; also: % is scaled to controls: 0 for no effect and ±100 for the full control effect
# Target sequence (P21728 whole entry, looked up): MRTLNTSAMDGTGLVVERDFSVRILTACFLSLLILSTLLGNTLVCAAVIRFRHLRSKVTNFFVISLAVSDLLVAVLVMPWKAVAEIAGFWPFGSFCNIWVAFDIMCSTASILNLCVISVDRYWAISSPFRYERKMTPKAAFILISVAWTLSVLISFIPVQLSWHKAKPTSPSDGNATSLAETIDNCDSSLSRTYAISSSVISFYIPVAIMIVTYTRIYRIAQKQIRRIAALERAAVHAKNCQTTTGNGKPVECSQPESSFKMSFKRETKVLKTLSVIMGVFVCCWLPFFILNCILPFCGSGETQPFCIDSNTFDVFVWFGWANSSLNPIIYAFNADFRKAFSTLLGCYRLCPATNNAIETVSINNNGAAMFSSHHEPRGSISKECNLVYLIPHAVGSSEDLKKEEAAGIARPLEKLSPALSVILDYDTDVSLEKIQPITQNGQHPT
#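 Antagonism measured as reduced calcium response to an EC80 dopamine addition following 180 s compound pre-read; cells were inducible HEK293 Trex D1 plated overnight at 30 C, read kinetically at 1 cycle/sec.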
# D3 antag – qHTS of D3 Dopamine Receptor Antagonist: qHTS; D3R cells, DiscoveRx beta-arrestin luminescence, antagonist mode; stronger effect = lower value; D(3) dopamine receptor (Homo sapiens), P35462; 360,000 tested, 2.5% active; max response, negative = inhibition, %; in the data active = max response below about -50%; inconclusive = no clear call, values can overlap the other calls; also: % is scaled to controls: 0 for no effect and ±100 for the full control effect
#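 Cells plated overnight at 1500 cells/well, then exposed to library compounds with dopamine controls for 90 minutes at 37 degrees C. DiscoveRx reagent added for 30–60 minutes at room temperature; luminescence read, quantitative HTS format.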
# ERG Ets-DNA blk – qHTS for Small Molecule Inhibitors of the ERG Ets/DNA interaction; Transcriptional regulator ERG (Homo sapiens), P11308; 370,000 tested, 0.028% active; Potency, µM (top dose mostly 76.9 µM), for inactives: top-dose FP activity, negative = inhibition, most hits filed as inhibitors; fluorescence polarization, His-ERG Ets domain / labelled DNA; active = well fitted inhibition curve with a large enough effect in the polarisation, with a control signal flat; inconclusive = small, poorly fitted or top-dose-only effect, or effect the other way, or a change in a side signal; inactive = no such curve, though single readings can be large or run the other way; the % refers to the polarisation;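 also: polarization taken with two DNA probes labelled with fluorescein and Texas red; potency is read from the fitted curve at half-maximal effect; % of control where 0% means no effect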
#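 His-tagged ERG Ets domain (1 uM in the protein solution; 300mM KCl, 50mM Tris-HCl, 1mM EDTA, 1mM DTT, pH 7.5) received compound, then a probe mix of 5 nM fluorescein-DNA and 100nM Texas-615-DNA. Fluorescence polarization was read for both dyes.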
# D1 PAM – Potentiators of Human D1 Dopamine Receptor: qHTS. potentiation, % at 10 µM. D(1A) dopamine receptor (Homo sapiens), P21728. HEK293 TREx D1 cells, calcium flux, dopamine EC20 potentiation. AID 504651, 2011. 360,000 tested, 0.036% active; in the data active = potentiation above about 30%; also: 0% is about no effect
# D1 ag – Allosteric Agonists of the Human D1 Dopamine Receptor: qHTS; D(1A) dopamine receptor (Homo sapiens), P21728; HEK293 T-REx D1 cells, calcium flux, agonist mode; activation, % at 2 µM; 360,000 tested, 1% active; AID 504660, 2011; in the data active = activation above about 30%; also: 0% is about no effect
#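 Inducible HEK293 T-REx D1 cells, force-coupled to calcium signalling, were plated at 4000 cells/well with tetracycline and held overnight at 30 C. After no-wash calcium dye loading, compound-evoked calcium rise over 180 s flagged agonists.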
# * hit, by the source's call; ? = inconclusive; . = not tested or not shown; ! = repeats disagree.
SMILES,D3 ag,D1 antag,D3 antag,ERG Ets-DNA blk,D1 PAM,D1 ag
COc1cc(/C=C/[N+](=O)[O-])ccc1O,14,3,42,10%,-1,-2
c1ccc2c(N3CCNCC3)nsc2c1,-11,-21,-70*,6%,-5,3
Cc1cc(-n2c(/C=C/c3cccs3)nc3ccccc3c2=O)ccc1Br,-1,-32*,.,-4%,-1,0
CCOc1ccc(-n2c(O)c(C=NCCCn3ccnc3)c(=O)[nH]c2=O)cc1,13,1,-9,1%,0,4
ClC1=CCC2CN(CCN3CCCCC3)CC2C1 (stereo unspecified),2,5,-52*,2%,10,4
CC1NC(=O)NC(=O)C1Br (stereo unspecified),1,.,20,11%,.,.
CCOP(=O)(OCC)C(NC(=O)c1ccccc1)C(Cl)(Cl)Cl (stereo unspecified),6,-8,-12,-15%,-4,3
CCN(CC)c1ccc(N=Cc2c(O)n(Cc3ccccc3)c(=O)[nH]c2=O)cc1,0,-5,-13,-7%,-4,37*!
COC(=O)C1=C(c2ccc(C(C)=O)cc2)C[C@@H]2CC[C@H]1N2C(=O)NCc1ccc(C(F)(F)F)cc1,-1,-41*,3,-7%,-2,48*
Cc1cc(Cc2c(O)[nH]c(=S)[nH]c2=O)ccc1OC(C)C,3,-9,-18,7%,-3,3
CCOC(=O)c1[nH]ncc1CN1CCCC(C(=O)c2cccc(Cl)c2)C1 (stereo unspecified),-15,-13,1,-8%,-12,43*
N[C@@H](Cn1oc(=O)[nH]c1=O)C(=O)O,7,.,11,-2%,.,.
Cc1ccc(CC(=O)N2CCN(Cc3ccccc3)CC2)cc1,3,-2,-3,2%,1,0
CC(=O)Nc1ccc(OC(=O)N(C)c2ccc(C)cc2)cc1,-1,-38*,6,9%,-6,1
Cc1nn(Cc2ccccc2)c(C)c1C(=O)NC1CCCc2ccccc21 (stereo unspecified),-10,-9,8,-5%,-4,0
O=c1[nH]c(=O)n(C2CCCCCC2)c(O)c1C=NC1CCN(Cc2ccccc2)CC1,-15,-28,-58*,7%,-3,1
CCOC(=O)c1cccc(C2=C(CNC(C)=O)[C@H]3CC[C@@H](C2)N3Cc2ccccc2)c1,-7,.,-9,.,.,.
CN(C)c1ccc([N+](=O)[O-])c([N+](=O)[O-])c1,-10,.,-15,2%,.,.
O=C(c1ccc(CNS(=O)(=O)c2ccc(Br)cc2)cc1)N1CCC2(CC1)OCCO2,3,-2,0,-4%,-2,5
Cc1ccc2nc(N3CCC(C(=O)N4CCC5(CC4)OCCO5)CC3)sc2c1,5,1,-51*,-1%,-3,0
COc1c(C)cc(C(=O)C2CCCN(Cc3cccc(C)n3)C2)cc1C (stereo unspecified),-2,8,14,3%,-2,4
O=C1NC(=O)C(Cc2ccccc2)(Cc2ccccc2)C(=O)N1Cc1ccccc1,-13,.,5,-10%,.,.
Clc1cccc(N2CCNCC2)c1,-76,-6,-76*,-2%,-10,3
COC(=O)C1=C(c2ccc(Cl)c(C(F)(F)F)c2)C[C@@H]2CC[C@H]1N2C(=O)N1CCC(C)CC1,-46,-20,-50*,-4%,0,4
COC(=O)C1=C(c2ccc(F)cc2OCc2ccccc2)C[C@@H]2CC[C@H]1N2C,0,-11,-56*,-4%,2,18
SMILES,D3 ag,D1 antag,D3 antag,ERG Ets-DNA blk,D1 PAM,D1 ag
Cc1cc(C)cc(-n2c(C)cc(/C=C3\C(=O)NC(=O)N(C)C3=O)c2C)c1,-11,11,-65*,-7%,2,3
CCN(CC)c1ccc(N=Cc2c(O)n(-c3ccccc3)c(=O)[nH]c2=O)cc1,1,-1,22,6%,-1,86*
CCC(=NCc1cc(OC)cc(OC)c1)c1c(O)n(C)c(=O)n(C)c1=O,39*,-7,57,-1%,1,9
O=C(c1ccc(CS(=O)(=O)c2ccccc2)o1)N1CCC2(CC1)OCCO2,34*,2,9,-1%,3,-2
COc1cccc(C2(O)CCN(Cc3ccncc3)CC2)c1,-14,-1,-62*,7%,2,3
O=C1NC(=O)N(c2ccccc2)C(=O)/C1=C/c1ccc(Sc2ccccc2)o1,5,8,-18,?,1,0
CCN(CC)c1ccc(/C=C/[N+](=O)[O-])cc1,-2,-19,-14,18%,-3,254*
COc1cccc(-n2c(O)c(C=NCCN3CCNCC3)c(=O)[nH]c2=S)c1,14,-5,-8,-1%,0,2
N#CC(C#N)=NNc1ccc(-n2ccc(C(F)(F)F)n2)cc1,23,-36*,-2,-9%,-14,33*
O=C1NC(=S)N(Cc2ccco2)C(=O)/C1=C\c1cccs1,.,8,.,.,1,5
O=C(CN1CC=C(c2ccccc2)CC1)Nc1c(Cl)cccc1Cl,1,-9,-71*,18%,-6,4
CN(C)C(=O)Oc1ccc(Br)c2ccccc12,-9,5,2,-6%,1,1
CC(C)COC(=O)c1ccccc1C(=O)OCC(C)C,-5,6,-5,5%,-4,1
O=C(c1cc(F)ccc1F)C1CCCN(CCCc2ccccc2)C1 (stereo unspecified),-15,-2,-74*,-3%,-1,0
COc1ccc(OCC(=O)N2CCN(Cc3ccc(SC)cc3)CC2)cc1,3,-38*!,-8,16%,24,2
COC(=O)C1=C(c2cccc(C#N)c2)C[C@@H]2CC[C@H]1N2C(=O)N1CCCCC1,3,-37*,-15,-8%,-2,1
Cc1cccc(N2C(=O)/C(=C/N3CCN(C(=O)c4ccco4)CC3)C(=O)NC2=S)c1,-8,3,24,11%,-4,2
S=C=Nc1cccc(C2(N3CCCCC3)CCCCC2)c1,84*,-91*,12,-13%,-7,4
